# PubChem BioAssay (Tox21)
# “And” between values parts separate entries of the source, which are not always exact repeats. Identical values can stand only once. Inconclusive results are not listed. Where a call stands in place of a potency, no number is given. Some structures have more than one record in an assay (separate samples or runs), and their calls can disagree. The source made the active and inactive calls. Unless noted, the call rests on the fitted dose curve; in most records, active means well fitted curve in the direction sought with a large enough effect in the repeat runs; inconclusive means weak or mixed curves; inactive means no such curve, though single readings can be large; an effect the other way counts as inactive or inconclusive.
# What was measured:
# [1] = qHTS assay to identify small molecule agonists of the RXR signaling pathway - cell viability counter screen (AID 1159529);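 further: HEK 293T cells carrying an RXR-alpha UAS beta-lactamase reporter; series mostly up to about 77 µM; nearly all actives have a fitted effect of over 50% in size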
# Summary of the method: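 Steps: seed RXR-alpha-UAS-bla HEK 293T cells in assay medium containing 2% charcoal-stripped FBS; incubate 5 hr; add compounds in DMSO; incubate 16 hr at 37 C; after the bla read, add CellTiter-Glo and read luminescence at 30 min.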
# [2] = qHTS assay to identify small molecule antagonists of the retinoic acid receptor (RAR) signaling pathway (AID 1159552; further: nearly all actives have a fitted effect of over 50% in size; further: potency means the concentration at half of the fitted maximal effect)
# Summary of the method: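 Retinol at 1 uM final stimulated RARE-luciferase expression in C3RL4 cells exposed to test compounds for 6 hr at 37 C. Reduced luminescence, read 30 min after detection reagent, indicated pathway antagonism.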
# [3] = qHTS assay to identify small molecule agonists of the retinoic acid receptor (RAR) signaling pathway (AID 1159553); further: potency means the concentration at half of the fitted maximal effect
# Summary of the method: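 In this cell-based screen, 1,000 C3RL4 cells per well were cultured overnight, dosed with test chemicals in DMSO for 6 hr, and assessed for RARE luciferase luminescence.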
# [4] = qHTS assay to identify small molecule antagonists of the retinoid acid receptor (RAR) signaling pathway - cell viability counter screen (AID 1159551); further: nearly all actives have a fitted effect of over 35% in size; further: potency means the concentration at half of the fitted maximal effect
# Summary of the method: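 In this counter screen, the RARE-luciferase line C3RL4 was exposed for 6 h at 37 C and 5% CO2 to compounds with retinol at 1 uM final. Cellular ATP, read by luminescence, served as the viability measure.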
# [5] = qHTS assay to identify small molecule antagonists of the estrogen related receptor (ERR) signaling pathway - cell viability counter screen (AID 1224818); further: potency means the concentration at half of the fitted maximal effect
# Summary of the method: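 Viability of ERR cells, CellTiter-Fluor fluorescence; 17.5 h compound exposure at 37 C, DMSO vehicle; 30 min reagent incubation at 37 C/5% CO2.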
# [6] = qHTS assay to identify small molecule antagonists of the estrogen related receptor signaling pathway with the pleiotropic PPARgamma coactivator (PGC) cell viability counter screen (AID 1224822; further: potency means the concentration at half of the fitted maximal effect)
# Summary of the method: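 17.5 h compound treatment of PGC/ERR cells at 37 C; readout CellTiter-Fluor fluorescence; run alongside the PGC/ERR antagonist screen to flag cytotoxic compounds.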
# [7] = qHTS assay to identify small molecule antagonists of the estrogen related receptor (ERR) signaling pathway (AID 1224819; further: nearly all actives have a fitted effect of over 50% in size; further: potency means the concentration at half of the fitted maximal effect)
# Summary of the method: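 Seed ERR cells 2,000/well; rest 6 h at 37 C/5% CO2; pin compounds in DMSO; incubate 18 h at 37 C; add One-Glo; wait 30 min at room temperature; measure luminescence.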
# [8] = qHTS assay to identify small molecule agonists of the estrogen related receptor (ERR) signaling pathway (AID 1224820)
# Summary of the method: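 After 6 h plating (2,000 cells/well) and 18 h compound treatment at 37 C, ERR cells were lysed with One-Glo and luminescence read after 30 min at room temperature.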
# [9] = system: estrogen-related receptor alpha (ERRalpha) with PGC-1alpha coactivator, human; assay: qHTS assay to identify small molecule antagonists of the estrogen related receptor signaling pathway with the pleiotropic PPARgamma coactivator (PGC) (AID 1224821; calls by dose curve;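 further: series mostly up to about 46 µM; lower luminescence signal means antagonism of PGC/ERR signalling; nearly all actives have a fitted effect of over 50% in size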)
# Summary of the method: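 Luminescence from One-Glo luciferase reagent (30 min, room temperature) measured after 18 h compound treatment at 37 °C. Cells carry the PGC/ERR reporter and were seeded 6 h prior to dosing.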
# [10] = qHTS assay to identify small molecule agonists of the estrogen related receptor signaling pathway with the pleiotropic PPARgamma coactivator (PGC) (AID 1224823)
# Summary of the method: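 Luminescence from One-Glo reagent (30 min, room temperature) was read after 18 h compound treatment at 37 C of PGC/ERR cells plated 6 h beforehand; compounds delivered in DMSO by pin tool.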
compound,measurement,setting,value
CC1=C(C=O)C(C)(C)CC=C1,Potency,[1],inactive
same,Potency,[2],inactive
same,Potency,[3],inactive
O=S(=O)(O)c1ccc2nc(-c3ccccc3)[nH]c2c1,Potency,[1],inactive
same,Potency,[2],inactive
same,Potency,[3],inactive
Cc1cccc2n[nH]nc12,Potency,[1],inactive
same,Potency,[4],inactive
same,Potency,[2],inactive
same,Potency,[3],inactive
C[N+]1([O-])CCOCC1,Potency,[1],inactive
same,Potency,[4],inactive
same,Potency,[2],inactive
same,Potency,[3],inactive
NCCCCCC(=O)O,Potency,[1],inactive
same,Potency,[4],inactive
same,Potency,[2],inactive
same,Potency,[3],inactive
same,Potency,[5],inactive
same,Potency,[6],inactive
CCn1cc(C(=O)O)c(=O)c2cc(F)c(N3CCNC(C)C3)c(F)c21 (stereo unspecified),Potency,[1],inactive
same,Potency,[4],inactive
same,Potency,[2],inactive
same,Potency,[3],inactive
same,Potency,[5],inactive
same,Potency,[7],inactive
same,outcome,[8],inactive
same,Potency,[9],inactive
same,Potency,[6],inactive
same,outcome,[10],inactive
C1COC(NC(C2CC2)C2CC2)=N1,Potency,[1],inactive
same,Potency,[4],inactive
same,Potency,[2],inactive
same,Potency,[3],inactive
same,Potency,[5],inactive
same,Potency,[7],inactive
same,Potency,[9],inactive
same,Potency,[6],inactive
same,outcome,[10],inactive
CNC1(C)C2CCC(C2)C1(C)C (stereo unspecified),outcome,[8],inactive
same,outcome,[10],inactive
NC(Cc1ccc(Cl)cc1)C(=O)O (stereo unspecified),outcome,[8],inactive
same,outcome,[10],inactive
NNCCc1ccccc1,Potency,[4],inactive
same,Potency,[2],inactive
same,Potency,[3],1.37 µM (active) and 9.44 µM (active)
same,Potency,[5],inactive
same,Potency,[6],inactive
OCCOCCN1CCN(C(c2ccccc2)c2ccc(Cl)cc2)CC1 (stereo unspecified),Potency,[4],inactive
same,Potency,[2],60.3 µM (active) and inactive
same,Potency,[3],inactive
O=C(O)CP(=O)(O)O,Potency,[2],inactive
same,Potency,[3],inactive
same,Potency,[5],inactive
same,Potency,[6],inactive
Cc1c(O)cccc1C(=O)N[C@@H](CSc1ccccc1)[C@H](O)CN1C[C@H]2CCCC[C@H]2C[C@H]1C(=O)NC(C)(C)C,Potency,[4],inactive
same,Potency,[5],10.6 µM (active)
same,Potency,[7],19.6 µM (active)
same,outcome,[8],inactive
same,Potency,[9],inactive
same,Potency,[6],10.6 µM (active)
same,outcome,[10],inactive
O=C(O)Cn1cnnn1,Potency,[2],inactive
same,Potency,[3],inactive
O=C(O)CCc1ccccc1,Potency,[4],inactive
same,Potency,[2],inactive
same,Potency,[3],inactive
CC(C)(C)c1ccc(O)c(C(C)(C)C)c1,Potency,[3],inactive
Nc1nc(=S)c2[nH]cnc2[nH]1,Potency,[4],inactive
same,Potency,[2],inactive and 24.3 µM (active)
same,Potency,[3],inactive
Cc1scc2c1N(C(=O)CN1CCN(C)CC1)c1ccccc1NC2=O,Potency,[4],inactive
same,Potency,[2],inactive
same,Potency,[3],inactive
same,Potency,[5],inactive
same,Potency,[6],inactive
O=C(O)c1cc(Cl)cc(Cl)c1,Potency,[4],inactive
same,Potency,[2],inactive
same,Potency,[3],inactive
CCCCC(CC)COC(=O)CC(C(=O)OCC(CC)CCCC)S(=O)(=O)O (stereo unspecified),Potency,[2],inactive
same,Potency,[3],inactive
CCN(CC)C(=O)Nc1ccc(OCC(O)CNC(C)(C)C)c(C(C)=O)c1 (stereo unspecified),Potency,[4],inactive
same,Potency,[2],inactive
same,Potency,[3],inactive
N[C@@H]1CONC1=O,Potency,[4],inactive
same,Potency,[2],inactive
same,Potency,[3],inactive
same,Potency,[5],inactive
same,Potency,[7],inactive
same,outcome,[8],inactive
same,Potency,[9],inactive
same,Potency,[6],inactive
same,outcome,[10],inactive
CC(C)CCOC(=O)c1ccc(N(C)C)cc1,Potency,[4],inactive
same,Potency,[2],inactive
same,Potency,[3],2.11 µM (active)
COc1ccc(CCN(C)CCCC(C#N)(c2ccc(OC)c(OC)c2)C(C)C)cc1OC (stereo unspecified),Potency,[4],inactive
same,Potency,[5],inactive
Nc1ccc2cc3ccccc3cc2c1,Potency,[4],inactive
same,Potency,[2],inactive
same,Potency,[3],5.54 µM (active) and 34.4 µM (active)
O=C(Oc1ccccc1)c1ccccc1O,Potency,[4],inactive
same,Potency,[2],inactive
same,Potency,[3],inactive
NC(N)=NC(=O)Cc1c(Cl)cccc1Cl,Potency,[4],inactive
same,Potency,[2],inactive
same,Potency,[3],inactive
same,Potency,[5],inactive
same,Potency,[7],inactive
same,outcome,[8],inactive
same,Potency,[9],inactive
same,Potency,[6],inactive
same,outcome,[10],inactive
O=c1n(CC2CO2)c(=O)n(CC2CO2)c(=O)n1CC1CO1 (stereo unspecified),Potency,[2],inactive
same,Potency,[3],inactive
Cc1cccc([N+](=O)[O-])c1C(=O)O,Potency,[2],inactive
same,Potency,[3],inactive
CCN(CC)CCOc1ccc(/C(=C(\Cl)c2ccccc2)c2ccccc2)cc1,Potency,[4],49.6 µM (active)
same,Potency,[2],24.8 µM (active)
C=CS(=O)(=O)O,Potency,[2],inactive
same,Potency,[3],inactive
Cc1ccc(-c2cc(C(F)(F)F)nn2-c2ccc(S(N)(=O)=O)cc2)cc1,Potency,[4],60.9 µM (active) and inactive
same,Potency,[2],43.1 µM (active) and 27.3 µM (active) and 29.8 µM (active)
same,Potency,[5],inactive
same,outcome,[8],inactive
same,Potency,[9],inactive
same,Potency,[6],inactive
same,outcome,[10],inactive
CN(C)c1ccc2nc3ccc(=[N+](C)C)cc-3sc2c1,Potency,[3],2.94 µM (active) and 1.37 µM (active) and 1.68 µM (active)
CCCCC/C=C/CC1CC(=O)OC1=O (stereo unspecified),Potency,[4],inactive
same,Potency,[2],inactive
same,Potency,[3],inactive
C#CC(C)(CC)OC(=O)c1ccccc1C(=O)O (stereo unspecified),Potency,[4],inactive
same,Potency,[2],inactive
same,Potency,[3],inactive
CC(=O)Nc1ccc(C(=O)CCl)cc1,Potency,[2],inactive and 48.6 µM (active)
same,Potency,[3],inactive
CCCNC(C)C(=O)Nc1ccccc1C (stereo unspecified),Potency,[2],inactive
same,Potency,[3],inactive
same,Potency,[5],inactive
same,Potency,[6],inactive
